Bioassay records deposited in PubChem BioAssay by several laboratories.
RmlCD inh mix: inhibitors of RmlC and RmlD coupled enzymes | RmlC/RmlD coupled enzyme inhibition, 384-well mixture HTS | inhibition, % at 5.5 µM | 110,000 tested, 0.39% active | AID 1532; in the data active = inhibition above about 30%, passing the limit was not always enough; inconclusive = no clear call, values can overlap the other calls
HIV RNase H inh-1: inhibitors of HIV-1 reverse transcriptase RNase H; P04585; 65,000 tested, 1.9% active; AID 565; inhibition, % at 10 µM; RT-RNase H RNA/DNA duplex cleavage, fluorescence; in the data active = inhibition above about 50%
HIV RNase H inh-2: confirmation of HIV-1 reverse transcriptase RNase H inhibitors; shares compounds with HIV RNase H inh-1; Recombinant RT RNase H, fluorescent RNA/DNA duplex cleavage; inhibition, % at 10 µM; 1,000 tested, 39% active; in the data active = inhibition above about 48%; inconclusive = no clear call, values can overlap the other calls
* marks the source's active call; other numbers are inactive results. The full list was thinned out, with hits kept by preference.

`CCOC(=O)CSc1nc2ccccc2c(=O)n1C1CCCC1` gave RmlCD inh mix -7 and HIV RNase H inh-1 -11.
COc1ccc(-n2cnc3cc(N)ccc32)cc1 was read as RmlCD inh mix -18.
Screening O=S(=O)(c1ccc2oc3ccc(S(=O)(=O)N4CCCC4)cc3c2c1)N1CCCC1 returned HIV RNase H inh-1 8.
`COc1ccc(CCn2c(=N)c(C#N)cc3c(=O)n4ccccc4nc32)cc1` gave HIV RNase H inh-1 55* and HIV RNase H inh-2 53.
CC(=O)c1ccc2c3c(cccc13)C(=O)N(c1c(C)nn(C)c1C)C2=O was read as RmlCD inh mix 171 and HIV RNase H inh-1 -15.
Screening CCOc1cccc(Nc2cc3n(c(=O)n2)CCc2cc(OC)c(OC)cc2-3)c1 returned RmlCD inh mix 10.
CCc1nc(SCC(=O)O)c(C#N)cc1C was read as RmlCD inh mix -2.
CC(=O)N=c1sc(S(N)(=O)=O)nn1C was read as RmlCD inh mix -15 and HIV RNase H inh-1 67*.
Cc1ccc(-c2nnn(CC(=O)Nc3cccc4c3CCCC4)n2)o1 was read as RmlCD inh mix -7, HIV RNase H inh-1 71* and HIV RNase H inh-2 7.
COc1ccc(N2CSC3=C(C#N)C(c4cccs4)CC(=O)N3C2)cc1 (stereo unspecified) was read as RmlCD inh mix 34, HIV RNase H inh-1 68* and HIV RNase H inh-2 inconclusive.
For CCOc1ccc(Cl)cc1CN1CCOCC1 the results were RmlCD inh mix 36.
For CCCc1cc(C(=O)Nc2sc(C)c(C)c2C(=O)OCC)no1 the results were RmlCD inh mix -32, HIV RNase H inh-1 86* and HIV RNase H inh-2 67*.
Screening O=C(O)C[C@H]1c2ccccc2S(=O)(=O)N1c1ccccc1 returned RmlCD inh mix -8.
O=C(O)c1ccc2[nH]c3c(c2c1)CSCC3 was read as RmlCD inh mix 1, HIV RNase H inh-1 66* and HIV RNase H inh-2 -1.
Screening CNC(=O)c1cc2c(=O)n3cc(C)ccc3nc2n(Cc2ccco2)c1=N returned HIV RNase H inh-1 -17.
`Cc1ccc2cc3cc(C(=O)N4CCN(C(=O)c5ccco5)CC4)sc3nc2c1` gave RmlCD inh mix 6, HIV RNase H inh-1 55* and HIV RNase H inh-2 29.
N#Cc1c(NC(=O)c2ccc(Cn3cc(Br)cn3)o2)sc2c1CCCCCC2 was read as RmlCD inh mix -3, HIV RNase H inh-1 88* and HIV RNase H inh-2 62*.
CCOC(=O)C(C)Sc1nc2c(c(=O)[nH]c(=O)n2C)n1Cc1ccc(Cl)cc1 (stereo unspecified) was read as RmlCD inh mix -8, HIV RNase H inh-1 71* and HIV RNase H inh-2 24.
For CC1(N2CCOCC2)CC2(O)C(=[N+]1[O-])CCc1c2no[n+]1[O-] (stereo unspecified) the results were RmlCD inh mix -9 and HIV RNase H inh-1 6.
`COc1ccc(-c2oc3ccc(-c4cc(OC)c(OC)c(OC)c4)cc3c2-c2ccc(OC)cc2)cc1` gave RmlCD inh mix -56.
Screening CSc1nc(-c2ccco2)nn1C(=O)c1ccco1 returned RmlCD inh mix 10 and HIV RNase H inh-1 6.
CCCC[n+]1cc(/N=C(\[O-])OC)on1 was read as RmlCD inh mix -4, HIV RNase H inh-1 84* and HIV RNase H inh-2 8.
For O=C(c1ccco1)N1CCN(C(=O)c2cc(-c3ccccc3)nc3ccccc23)CC1 the results were RmlCD inh mix 12.
CCCCCOC(=O)c1cc(=O)[nH]c2ccccc12 was read as RmlCD inh mix 4 and HIV RNase H inh-1 -72.
Cc1ccc(/C=C/c2nnc(-c3cccs3)o2)cc1 was read as RmlCD inh mix -4.
Screening CCOCC(=O)Nc1c(C(=O)Nc2ccc(OC)cc2OC)oc2ccccc12 returned RmlCD inh mix -7 and HIV RNase H inh-1 17.
Screening COc1ccc(Cc2nnc3n2N=C(c2cc4ccccc4o2)CS3)cc1OC returned RmlCD inh mix -6, HIV RNase H inh-1 71* and HIV RNase H inh-2 47.
`Nc1c(C(=O)Nc2nc3ccccc3s2)sc2nc(-c3cccs3)ccc12` gave RmlCD inh mix 21.
Screening CSCCC1C(C#N)=C(N)Oc2n[nH]c(-c3cccs3)c21 (stereo unspecified) returned RmlCD inh mix 3 and HIV RNase H inh-1 -11.
For Cc1nc2c(-c3ccccc3)c(C)nn2c(N)c1-c1ccccc1 the results were RmlCD inh mix 0.
